Measured values from publication PMC4242493, “Sequence specificity incompletely defines the genome-wide occupancy of Myc”.
Whole data set: some 33,000 sequences, median “normalized occupancy” near 0.075, cut for the highest 2% near 0.095. The sample holds the highest values, similar sequences and a random draw of the others, so the mix is not that of the screen.

Target: MaxL homodimer (Homo sapiens, UniProt P61244 1-160)
Experiment: universal protein-binding microarray (PBM); PBS-based mixture, 10 nM His-tagged protein dimer, 2% milk, 200 ng/uL BSA, 50 ng/uL salmon testes DNA, 0.02% TX-100; detection with Alexa 488 anti-His antibody;; high values mean tight binding
Details: protein: recombinant; tags: C-terminal His-tag (pET21a); chain copies: 2; dsDNA, one strand shown
Summary of the method: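 Each 8-mer received a fluorescence intensity from GenePix 4400A scans of Agilent 4 x 44 K 'all 10-mer' universal arrays. Those arrays had been incubated with His-tagged protein dimer at 10 nM, and the bound protein was marked with a fluorophore-conjugated anti-His antibody at 10 ng/μL. Binding occupancy is the intensity scaled to that of the highest-ranked sequence word.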

MaxL homodimer, sequence (P61244 whole entry): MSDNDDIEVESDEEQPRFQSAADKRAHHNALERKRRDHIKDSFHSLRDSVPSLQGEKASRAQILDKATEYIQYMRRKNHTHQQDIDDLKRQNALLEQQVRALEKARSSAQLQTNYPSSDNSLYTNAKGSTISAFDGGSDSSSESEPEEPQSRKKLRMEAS

Sequence | binding signal [normalized occupancy]
CTCATGAC | 0.0906
AATGTGCA | 0.0888
AATGCGAC | 0.0782
AGACATTG | 0.0768
GAGGAGAA | 0.0783
GTTAGAAA | 0.0757
GTGAGGGA | 0.0752
CAATTTGG | 0.0724
CATCACGG | 0.0829
ACTCACTC | 0.0763
AACGAGGG | 0.0775
AGCATGGG | 0.106
AGCGTGCC | 0.0969
ACATGCCT | 0.0828
ACCACCTG | 0.106
ACACACGT | 0.0986
CGCAATCC | 0.0789
CGACGTGC | 0.083
CTTAGGCA | 0.0777
CCCCTTTC | 0.0738
GCATAGCC | 0.0775
ATAAAAGG | 0.0778
CGTGGGAA | 0.089
CCACATGA | 0.134

Sequence | binding signal [normalized occupancy]
AAGCATAG | 0.0734
AGTATCAA | 0.0766
CAGGCGGG | 0.0747
AAACCACG | 0.0972
CCATGGGG | 0.0949
AGATGAGG | 0.0788
GTCATCGA | 0.0798
CCTCGCCG | 0.0725
ATATGATC | 0.0857
CCACATCA | 0.0798
GTATTGAC | 0.0759
AATCATGC | 0.0958
CGTGACCC | 0.0843
CATGAGGA | 0.106
CCCCACGG | 0.0843
AGGTCTCA | 0.074
AGCTATAA | 0.0785
ATCGTTCG | 0.0755
AGCGCATC | 0.0737
GCGTGATA | 0.1
ATCCACAG | 0.078
CCCGTCCC | 0.0747
CTATAGTA | 0.0737
GTGCATCA | 0.0868

Sequence | binding signal [normalized occupancy]
ACAAATTG | 0.0753
AGGGGTGA | 0.082
ACATGCGT | 0.127
AAATGCAG | 0.0778
ACACATCC | 0.0784
GAAGTGAC | 0.0733
ACCGTGAC | 0.0781
ACGCATAC | 0.0842
ATTCCAAT | 0.0727
CCGTGTAA | 0.0797
AAAACATA | 0.0798
ATGTCTCG | 0.0802
GGATTTGA | 0.0761
CCATGCTC | 0.0989
ATGACATA | 0.0825
CTCGTGTC | 0.0959
AACGCGTT | 0.0813
AATCATGT | 0.0985
CGCAGTAC | 0.0724
AGTCGTAT | 0.0756
CTCGATAC | 0.0749
GACAAGCC | 0.0728
CACGTAAG | 0.0796
CGCCACGC | 0.0953

Sequence | binding signal [normalized occupancy]
CATATGTC | 0.0943
AACCACGT | 0.123
ATCCCACG | 0.093
CCGTGGTC | 0.074
TACGTGGA | 0.0878
CATGCAGG | 0.097
CCCATCTA | 0.0745
GTGCATAA | 0.0861
CTTGTAAC | 0.0775
GAGATGGA | 0.0798
CTGGTCGC | 0.0732
CAGTAAAC | 0.0746
AGGTGTGG | 0.0847
AATCATCC | 0.083
ACCATATC | 0.0845
CCCTCGAA | 0.0795
CACGTTAG | 0.105
ATACGCAT | 0.0968
CCCCTAAC | 0.0774
CATCATGA | 0.0846
AGGCACAG | 0.075
CCGTACAC | 0.0886
AATGTGGG | 0.0907
AAACATGC | 0.0937

Sequence | binding signal [normalized occupancy]
AGTGCATA | 0.0847
CAGGTGGG | 0.101
CATGGTAA | 0.0939
GACCATAC | 0.0805
ACGTAGCC | 0.0725
ACGAGGTC | 0.0849
CACATGCG | 0.159
AAACGTCG | 0.0737
CATGCTCG | 0.106
GATTGCAC | 0.0761
CAAGAAAC | 0.0724
GCGAGCAA | 0.0723
ACTCGACT | 0.0722
ACGTGACT | 0.0933
CCGTGAGA | 0.0755
ACCTGATG | 0.0825
ACGTGTCT | 0.0997
CGTGTATA | 0.0906
AAGCATAT | 0.0839
ACACATGC | 0.137
ACCTTTAA | 0.0744
ACACGCTC | 0.0924
CCATTCGC | 0.0743
CACACACA | 0.087

Sequence | binding signal [normalized occupancy]
ATCTGATG | 0.0779
GACATGGC | 0.0801
AACACATG | 0.138
CACGTTCC | 0.096
GGTGCACA | 0.078
TCATATGA | 0.0914
CAATGCGG | 0.0873
AAGTGAAG | 0.076
ACCATGTA | 0.0876
ACCGTGGC | 0.0752
CCTTAGGC | 0.0728
GATGCTGA | 0.0746
CAATGAGC | 0.074
GTAAATCA | 0.0784
CATACACC | 0.0901
AGGTGGCA | 0.082
GCATGCCC | 0.105
GCACACAC | 0.0907
GGGTGCAA | 0.0755
AATGCGCA | 0.0804
AATTACGA | 0.0775
ACACTCTG | 0.0741
ATCATGGG | 0.0858
